The list is not random: actives were taken first. Their share in the collection is about 4.1%.
GDH-TPI inh – counter-screen for M. tuberculosis FBA inhibitors: GDH-TPI coupled enzymes. GDH-TPI coupled enzyme counterscreen, NADH absorbance. inhibition, % at 4.8 µM. 1.2% of 360,000 active; in the data active = inhibition above about 30%;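 also: 0% = DMSO wells and 100% = wells lacking the enzyme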
BH1578 lux ind – inducers of Vibrio cholerae quorum light production without autoinducers. activation, % at 18.7 µM. AID 588436. V. cholerae BH1578 lux reporter, luminescence, 6 h. 0.16% of 350,000 active; in the data active = activation mostly above about 9.7%, no sharp cut-off
Mtb UGM inh – Mtb UDP-galactopyranose mutase inhibition; P9WIQ1; AID 504406; 0.06% of 320,000 active; purified UGM, fluorescence polarization probe displacement; inhibition, % at 10 µM; in the data active = inhibition above about 10%, passing the limit was not always enough
Target sequence (P9WIQ1 whole entry, looked up): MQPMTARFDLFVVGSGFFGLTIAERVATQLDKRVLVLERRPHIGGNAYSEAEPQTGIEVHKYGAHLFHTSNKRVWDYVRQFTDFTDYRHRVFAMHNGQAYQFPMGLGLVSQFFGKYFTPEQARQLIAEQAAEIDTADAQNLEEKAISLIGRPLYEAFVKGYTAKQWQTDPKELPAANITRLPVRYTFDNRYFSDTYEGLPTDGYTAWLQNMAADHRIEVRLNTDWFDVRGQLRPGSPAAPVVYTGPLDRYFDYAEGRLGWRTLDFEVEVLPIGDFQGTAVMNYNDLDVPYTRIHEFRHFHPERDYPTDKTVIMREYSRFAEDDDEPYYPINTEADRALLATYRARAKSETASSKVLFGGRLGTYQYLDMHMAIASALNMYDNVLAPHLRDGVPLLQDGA
RecA splice inh – blocks M. tuberculosis RecA intein splicing; P9WHJ3; cell-free RecA intein splicing, fluorescence; inhibition, % (test concentration not listed); 0.75% of 290,000 active; in the data active = inhibition above about 30%;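 also: 0% = vehicle wells and 100% = reference inhibitor control wells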
FBA Mtb inh – inhibits M. tuberculosis FBA enzyme; purified M. tuberculosis FBA, fluorescence read-out; 2.3% of 360,000 active; inhibition, % at 1 µM; in the data active = inhibition above about 27%;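 also: 0% = vehicle and 100% = reference inhibitor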
Rv3671c inh – inhibitors of M. tuberculosis serine protease Rv3671c; P9WHR9; inhibition, % at 5.96 µM; 0.048% of 320,000 active; AID 2606; in the data active = inhibition above about 38%;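 also: extracellular domain of Rv3671c used as enzyme; 0% = enzyme with DMSO and 100% = no enzyme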
Numbers without * were called inactive; i = inactive; / = no result given; + = active, no number.

SMILES	GDH-TPI inh	BH1578 lux ind	Mtb UGM inh	RecA splice inh	FBA Mtb inh	Rv3671c inh
CCc1cc(Cn2nc(-c3ccccc3C)cc2C(=O)O)on1	-6.9	i	-2.6	/	-2.8	-4.2
Cc1c(NC(=S)N/N=C/C=C/c2ccccc2)c(=O)n(-c2ccccc2)n1C	61.8*	i	1.4	-1.8	-0.1	7.5
CN(C)c1ccc(/C=N/N2C(=S)SC(C)(C)C2N(O)C(=O)Nc2ccc([N+](=O)[O-])cc2)cc1 (configuration not stated)	50.6*	-0.1	2.2	-2.4	-0.5	8.0
CC(C)(C)c1ccc(/C=N/Nc2ccc(C(=O)O)cc2)cc1	42.3*	-0.1	1.1	8.7	-2.7	-1.4
Cc1ccc2c(c1)c1c(c(=O)n(-c3ccccc3C)c(=O)n1CC(=O)NCC1CCCO1)n2C (configuration not stated)	-2.5	-0.3	0.4	-0.7	+	5.4
COc1c2ccoc2nc2c(OC)c(OCC(OC(C)=O)C(C)(C)O)ccc12 (configuration not stated)	16.7	-0.3	-1.5	-0.4	129.5*	-4.8
CCc1cc2c(=O)c(-c3nc4ccccc4n3C)c(C)oc2c(CN2CCN(C)CC2)c1O	/	/	-0.1	0.0	/	4.2
O=C(N/N=C/c1ccc([N+](=O)[O-])o1)c1cc(-c2cccc(Br)c2)nc2ccccc12	39.2*	i	-2.2	26.7	-2.7	-8.7
COc1cc(OC)c2c(=O)cc(-c3ccccc3)oc2c1	14.7	-0.6	-0.4	0.9	16.1	-12.3
Cc1ccc(N2C(=O)C3CCCN3C2=S)cc1C (configuration not stated)	2.6	i	-0.7	3.7	1.0	-4.0
O=C(O)CSc1cc(NS(=O)(=O)c2cccc([N+](=O)[O-])c2)c2ccccc2c1O	4.3	-0.2	/	95.2*	4.5	/
Cc1ccc2cc3cc(C(=O)NC4CC4)oc3nc2c1	48.7*	-2.1	-0.3	-4.5	18.5	7.5
C=CCn1c(-c2cccc(OC)c2)nc2nc3ccccc3nc21	53.8*	-0.4	-2.3	2.7	2.7	-2.8
N#CC1=C(N)Oc2n[nH]c(-c3ccc(F)cc3)c2C1c1ccncc1 (configuration not stated)	1.5	i	-1.1	61.6*	1.1	-2.9
COc1cccc(/C=N/NC(=O)c2[nH]c(C)c(C(=O)N/N=C/c3cccc(OC)c3)c2C)c1	41.9*	-0.7	-2.3	2.6	-5.3	-7.8
Cc1cc(/C=C2/NC(=O)NC2=O)c(C)n1-c1ccc(N2CCOCC2)cc1	34.2*	i	0.1	-16.2	2.5	3.5
CCCc1[nH]nc2c1C(c1ccc(OCCN3CCOCC3)c(OC)c1)C(C#N)=C(N)O2 (configuration not stated)	10.5	-13.6	3.9	31.6*	4.9	6.8
O=C(CCC(=O)N1CCOc2ccc(Cl)cc21)NCc1ccccc1	-8.7	i	1.2	0.6	-0.8	1.6
CCN1C(=O)NC(=O)/C(=C\c2cn(CC(=O)N3CCCC3)c3ccccc23)C1=O	-3.4	-0.3	52.2*	3.7	-9.9	-13.2
O=C(O)c1cccc(NCc2cccnc2)c1	-14.2	2.2	-1.2	-2.7	6.5	0.1
Cc1cn([C@H]2C[C@H](O)[C@@H](CNC(=O)[C@H](N)Cc3cscn3)O2)c(=O)[nH]c1=O	9.3	-0.4	/	/	1.2	/
Cc1ccc2c(CN3CCC(C)CC3)cc(=O)oc2c1	7.1	0.7	-3.0	2.7	5.2	-5.2
CCN(CC)c1ccc(C=Nc2cc(C)cc(C)c2)c(O)c1	30.3	-0.3	3.5	-3.1	-0.3	-3.5
OCCCc1nc2n(n1)C(c1ccccc1Cl)C=C(c1cccs1)N2 (configuration not stated)	12.9	i	0.8	/	54.9*	-8.6
CC(C)Sc1ccc([N+](=O)[O-])cc1C(=O)Nc1ccncc1	27.2	-0.4	3.7	1.8	-1.8	7.9
SMILES	GDH-TPI inh	BH1578 lux ind	Mtb UGM inh	RecA splice inh	FBA Mtb inh	Rv3671c inh
CCCCn1c(C)nc2c(=O)n(C)c(=O)[nH]c21	7.3	-2.9	3.4	-1.2	1.6	3.0
O=C(O)COc1ccccc1/C=N/Nc1ccc(S(=O)(=O)Nc2ccc(Cl)cc2)cc1[N+](=O)[O-]	17.6	/	-0.4	7.1	-2.4	24.3
CSc1ccc(/C=C(\NC(=O)c2ccccc2)C(=O)NCCN2CCOCC2)cc1	14.0	-0.2	-1.6	-0.5	0.2	5.9
Cc1cc(=O)oc2c(CN3CCC(C)CC3)c(O)c(Cl)cc12	14.7	-0.2	4.5	-108.1	+	8.7
O=C(CC[C@H]1O[C@@H](n2ccc(=O)[nH]c2=O)[C@H](O)[C@@H]1O)NCc1cccc2ccccc12	/	/	/	/	1.2	/
CCC(=O)Nc1cc2c3c(c1)CCN3C(=O)CC2	5.2	i	0.6	-1.0	-3.2	-0.1
COc1ccc(N=Nc2c(N)nn(C)c2N)cc1	60.1*	/	/	/	-5.4	/
COc1ccccc1C(NC(=O)C1CCN(CCOc2ccccc2)CC1)c1ccccn1 (configuration not stated)	-8.0	0.1	/	/	0.3	/
COc1cccc(CN2CCN(C(=O)c3cc(-c4ccncc4)nc4ccc(C)cc34)CC2)c1	6.2	-0.2	0.9	3.0	-0.8	8.6
Cc1c(/C=C(\C#N)C(=O)NCc2ccccc2)cc(C#N)n1C	34.9*	-0.4	-2.6	-4.7	-3.5	-7.1
CCOc1ccc(-c2[nH]nc3c2C(c2ccc4c(c2)OCO4)C(C#N)=C(N)O3)cc1OC (configuration not stated)	-0.8	0.7	-0.1	60.5*	0.8	-8.8
COc1cc(OC)cc(C(=O)N[C@H](C(=O)Nc2c(C)n(C)n(-c3ccccc3)c2=O)C(C)C)c1	-4.8	0.6	0.0	/	0.4	-1.7
Cc1cccc(-c2nc(C#N)c(N3CCCCCC3)o2)c1	25.7	i	1.8	-0.1	138.5*	4.3
COc1ccc(-c2cn3c(n2)CCC3)cc1	-9.8	-0.2	2.5	1.1	19.2	2.8
COc1ccccc1N1CCc2c(C)nc3c(OC)cccc3c21	46.1*	-1.0	1.5	-5.2	6.8	-5.0
CC(=O)Nc1cc(-c2ccc(CO)cc2)cn2c(-c3cccc(C(F)(F)F)c3)cnc12	4.9	i	/	/	7.9	/
C[C@H](O)[C@@H]1CN2CCc3c([nH]c4ccccc34)[C@@H]2C[C@@H]1N(C)C(=O)Nc1ccccc1	11.3	-0.2	/	/	1.0	/
COc1cccc(NC(=O)C(=O)c2cn(CC(=O)N3CCCC3)c3ccccc23)c1	31.0*	-0.5	-2.1	3.2	-0.7	1.6
COc1ccc(NC(=O)COC(=O)C2CC2)c(OC)c1	0.3	i	3.2	/	0.1	5.2
COc1ccc2[nH]c3c(c2c1)CCN1C(=O)C(CC(=O)NCC24CC5CC(CC(C5)C2)C4)C[C@H](C(=O)N2CCOCC2)[C@@]31CCC1CCCC1 (some centres not stated)	3.3	-0.7	/	/	0.5	/
O=C(Nc1ccccc1Br)C1CCN(S(=O)(=O)c2cccs2)CC1	-10.3	-1.7	-1.6	/	-0.2	3.3
N#Cc1ccc(-c2ccc(F)cc2)nc1Oc1ccc(Cl)c(Cl)c1	-4.2	/	-1.7	2.1	1.9	-3.1

High-throughput results: PubChem, several laboratories
